# Compound activity: PubChem BioAssay, several laboratories
# APOBEC3A inh: human APOBEC3A DNA deaminase inhibition; P31941; recombinant A3A, FAM/TAMRA ssDNA deamination fluorescence; inhibition, % at 20 µM; 330,000 tested, 0.41% active;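 active = at least 40% inhibition at 20 µM here, with at most 30% in a related deaminase screen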;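 also: plate controls were A3A with DMSO for no effect and wells lacking A3A enzyme for full effect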
# Target sequence (P31941 whole entry, looked up): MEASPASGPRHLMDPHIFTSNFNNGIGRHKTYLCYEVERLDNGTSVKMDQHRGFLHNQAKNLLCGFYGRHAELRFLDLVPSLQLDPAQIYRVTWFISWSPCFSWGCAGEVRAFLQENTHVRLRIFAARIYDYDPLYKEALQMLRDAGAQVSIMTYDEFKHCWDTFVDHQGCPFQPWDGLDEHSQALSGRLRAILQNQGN
# ALR inh: inhibitors of human sulfhydryl oxidase ALR | 290,000 tested, 3.8% active | P55789 | AID 485317 | purified ALR, DTT oxidation, H2O2 HRP-luminol luminescence | inhibition, % (concentration not given with the values);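 active = mean replicate inhibition above about 79%, with every replicate also reaching it, limit read from the data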
# Target sequence (P55789 whole entry, looked up): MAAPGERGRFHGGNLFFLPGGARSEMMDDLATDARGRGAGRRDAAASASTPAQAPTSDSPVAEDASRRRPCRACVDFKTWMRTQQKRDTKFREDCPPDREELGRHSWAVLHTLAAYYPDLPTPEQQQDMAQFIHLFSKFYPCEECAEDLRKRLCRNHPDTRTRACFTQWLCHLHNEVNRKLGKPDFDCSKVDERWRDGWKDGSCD
# NRP1-CendR mod: alters CendR peptide binding to human NRP-1; O14786; FAM-RPARPAR peptide binding to NRP-1, fluorescence polarization; inhibition, % at 25 µM; 360,000 tested, 0.85% active;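 active = inhibition or corrected inhibition above about 18%, plus a signal ratio from 0.5 to 1.5, limit read from the data, passing the limit was not always enough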
# Yeast superoxide: yeast age-related superoxide inhibition as caloric restriction mimetic; S. cerevisiae aged cells, superoxide DHE fluorescence; active compounds read low; superoxide response (% of plate mean), % at 10 µM; 330,000 tested, 0.18% active; AID 2690;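 active = superoxide response under a set limit, about three screen SD below normal, cut at about 65% in these data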;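 also: yeast aged for seven days with compound at 30 °C before DHE staining; 100% = average MFI of all compound-treated wells on the plate with controls excluded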
# M18AAP inhibitor: PfM18AAP enzyme inhibition | recombinant PfM18AAP, H-Glu-NHMec fluorogenic cleavage | inhibition, % at 7.35 µM | 290,000 tested, 1.2% active;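 active = inhibition above the campaign mean inhibition over all tested compounds plus 3 SD, cut at about 28% in these data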;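 also: 0% = plate median of test compound wells and 100% = 2 mM ZnCl2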
# APOBEC3G inh: APOBEC3G (human) deaminase inhibition; Q9HC16; recombinant A3G, ssDNA deamination FAM/TAMRA fluorescence; inhibition, % at 20 µM; 330,000 tested, 0.28% active; AID 493012;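 active = inhibition of at least 40% at 20 µM, with no more than 30% in the related APOBEC3A deaminase screen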;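 also: plate controls were DMSO wells with A3G for no effect and wells lacking A3G enzyme for full effect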
# An asterisk follows results filed as active; . = no result given. Hits are enriched below; roughly 5.2% of the tested compounds scored in any of these assays.
SMILES,APOBEC3A inh,ALR inh,NRP1-CendR mod,Yeast superoxide,M18AAP inhibitor,APOBEC3G inh
O=C(CSc1cccc[n+]1[O-])Nc1cc(S(=O)(=O)N2CCOCC2)ccc1N1CCOCC1,0.3,-2.5,28.3*,112.9,-0.7,-2.7
COC(=O)C1=C(C(=O)OC)[C@@H]2N(C)c3ccc(OC)cc3[C@@]23C[C@@H](C(=O)OC)N=C3N1,-4.3,77.1*,7.3,97.2,.,-6.7
COc1ccc(CCNC(=O)c2noc(C(C)C)c2[N+](=O)[O-])cc1OC,-3.9,.,22.6,89.8,0.9,-1.0
Nc1ccc(N2CCN(CCCCN3C(=O)C4CCCN4C3=O)CC2)cc1 (stereo not given),0.9,99.2*,-5.5,95.4,13.3,-1.9
O=C(Cc1cccc(Cl)c1)Nc1ccc(Br)cc1,-1.1,3.1,2.0,77.4,-0.2,-4.2
CC(=O)/C(=N\Nc1ccccc1)Sc1nncn1C,-4.1,97.6*,-7.1,101.4,16.5,-10.0
O=C(CNC(=O)c1ccccc1Cl)NC1CCN(Cc2ccccc2)CC1,-1.1,-29.7,-3.2,102.4,0.8,-8.0
C=C(C)CNC(=S)NNC(=O)c1ccncc1,-6.8,24.2,13.4,92.4,11.2,-7.0
O=C(CSc1ncn[nH]1)Nc1ccc(S(=O)(=O)Nc2ncccn2)cc1,4.1,6.0,5.0,112.8,30.0*,3.0
CCOC(=O)C1CCCCN1Cc1cn[nH]c1-c1ccc(F)cc1F (stereo not given),1.8,4.6,-5.1,86.3,-5.3,-4.4
Cc1cc(NO)c(C(C)C)cc1N=O,-0.8,0.7,-4.6,87.0,-5.1,-0.9
COCCNC(=O)c1ccc2c(c1)S(=O)(=O)c1ccccc1C2=O,2.5,.,-1.7,108.8,.,-7.0
Cc1ccc(S(=O)(=O)N2CCN(C(=O)c3cc(S(=O)(=O)N4CCOCC4)ccc3Cl)CC2)c(C)c1,.,.,-3.6,.,.,.
CC(OC(=O)c1nccnc1N)C(=O)Nc1ccc(S(=O)(=O)N2CCCC2)cc1 (stereo not given),-0.7,.,12.7,99.3,.,12.7
NC(=O)c1cc(N)ccc1N1CCCC1,0.2,82.8*,2.4,94.0,9.3,2.2
O=C1Nc2ccc([N+](=O)[O-])cc2OC1CCN1CCOCC1 (stereo not given),0.9,.,1.8,103.6,7.2,-3.9
CCOC(=O)Cc1csc(NC(=O)c2sc3nc4ccc(C)cc4cc3c2N)n1,-2.6,98.5*,-91.7,103.7,5.2,-4.7
O=C(Nc1ccc2snnc2c1)N1CCOCC1,-5.5,76.8*,5.4,104.2,1.4,-5.0
CSc1nc(NCc2ccccc2)c2c3c(sc2n1)CN(C)CC3,0.3,-6.5,-19.6,101.7,5.2,-9.8
Cc1ccc(OCCCSc2n[nH]c(N)n2)cc1,-2.8,1.7,4.0,113.4,6.2,-5.7
Cc1oc(-c2ccc(Cl)cc2)nc1CS(=O)CC(=O)NCCCN1CCCC(C)C1 (stereo not given),-0.5,99.0*,-4.3,86.2,-1.3,-3.4
Cc1ccc(-c2nc(N=Nc3ccc(O)cc3)n[nH]2)cc1,3.9,57.7,5.3,96.0,11.0,-1.8
CC(=O)Nc1ccc(NCN2C(=O)C3C4CCC(C4)C3C2=O)cc1 (stereo not given),1.7,84.6*,15.5,96.7,-0.8,-4.6
COc1ccc(CNc2ncc(-c3ccc(F)cc3)n2C)cc1OC,-8.3,53.6,1.4,92.6,1.1,-4.9
NC(=O)Nc1ccc(Nc2ccccc2)cc1,1.8,99.0*,-19.3,88.5,4.7,2.4
SMILES,APOBEC3A inh,ALR inh,NRP1-CendR mod,Yeast superoxide,M18AAP inhibitor,APOBEC3G inh
Cc1cc(C(=O)CSc2nc3ccccc3o2)c(C)n1C1CC1,2.7,39.5,-0.9,97.4,20.8,1.9
CC(=O)c1cc(NC(=O)c2ccc(Cl)cc2)c(=O)oc1/C=C/N(C)C,-2.6,96.9*,-186.8,91.7,-4.3,-3.7
Nc1nc(SCC(=O)Nc2ncc(C(F)(F)F)cc2Cl)n[nH]1,5.1,10.5,17.8,105.3,28.3*,-10.5
N#CC1C(C#N)N2CCCN2C1c1ccc(Br)cc1 (stereo not given),1.5,0.3,31.1*,95.8,-18.5,-1.7
Cc1nc(SCC(=O)Nc2c(C)n(C)n(-c3ccccc3)c2=O)nc(C)c1C,-4.1,-11.4,1.0,95.7,-2.7,-2.7
Cn1c(=O)c(=O)n(C)c2cc(S(=O)(=O)CCC(=O)NCc3ccccc3)ccc21,4.6,99.0*,-11.7,125.6,5.1,5.2
FC(F)(F)c1cc(C(F)(F)F)c2ccc(Oc3ccccc3)nc2n1,-1.2,-3.5,32.6*,99.1,0.2,-6.5
CCOC(=O)C(CSCC(=O)c1ccc(Cl)cc1)NC(=O)OC(C)(C)C (stereo not given),-2.7,.,-4.9,108.5,-3.7,-9.7
N#CCCCSc1nnnn1-c1cccc(Cl)c1,-0.1,-1.6,-6.7,109.6,2.0,-2.2
O=[N+]([O-])c1cc(/C=N/O)ccc1N1CCCC1,3.7,91.8*,9.1,106.3,-7.8,1.8
COCCn1c(SCC(=O)Nc2nnc(C)s2)nnc1-c1ccoc1C,0.6,.,-2.7,103.3,-4.7,-9.0
CCOc1ccc(N(CC(=O)Nc2cccc(Cl)c2)S(=O)(=O)c2c(C)noc2C)cc1,3.1,96.8*,-6.3,101.2,-14.2,1.2
O=C(CSC1CC(=O)N(CCc2ccccc2)C1=O)Nc1cccc(Cl)c1 (stereo not given),-1.8,98.9*,3.5,122.4,-2.4,-6.5
O=C(NC(=S)Nc1ccccc1[N+](=O)[O-])c1ccccc1,-7.1,-35.3,-0.5,102.1,8.0,-3.6
Cc1ccc(SCCC(=O)NNC(=O)c2ccccc2F)cc1,-1.7,-2.1,10.4,81.7,.,-5.6
CCOC(=O)C1CCN(C(=O)CSCc2nc(-c3ccc(OCC)cc3)oc2C)CC1,-21.1,98.9*,-10.5,98.2,-0.4,-6.1
CN1CCN(C/C(=C2/N=C(c3ccccc3)OC2=O)N(C)C)CC1,1.8,97.8*,-0.3,76.8,-3.2,-1.8
CCOC(=O)Cc1cc(=O)n2[nH]c(C)c(-c3ccc(Cl)cc3)c2n1,-6.7,99.4*,0.7,111.0,-1.1,1.0
COCc1cc(=O)[nH]c(=S)[nH]1,-3.5,14.5,-14.4,97.7,20.2,-4.0
COc1cccc(CNC(=O)[C@@H]2CCCN2)c1,.,.,9.6,.,.,.
